Source: PubChem BioAssay AID1159580 (chemical genetic matrix, 2015)
Where “and” joins values, the source holds several entries; their conditions need not be identical. Identical values can stand only once. Out of some 5,500 compounds screened, about 2,000 (36%) were called active. Another 18% or so got no clear call; they are omitted. Rule as the data show it: active = normalized growth mostly below about 0.91 (no sharp cut-off); inconclusive = no clear call, values can overlap the other calls; inactive = mostly above about 0.92. The list shows a part of the results.

Assay: chemical genetic growth profiling, strain panel (AID 1159580);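 also: tested at 20 µM; growth read once vehicle control cultures reached saturation at 30 °C; 1 = growth at the plate median or of vehicle wells; lower values mean less growth of the strain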
Conditions: S. cerevisiae deletion strains, growth OD

Measured: normalized growth

CN=C(NC#N)NCCSCc1nc[nH]c1C
inactive: locus YAL013W, strain DEP1, hits give low values 0.997 | locus YAL021C, strain ccr4, hits give low values 1 | locus YAL026C, strain drs2, hits give low values 0.997 | locus YAL030W, strain snc1, hits give low values 0.998 | locus YAL040C, strain CLN3, hits give low values 1.01 | locus YBL061C, strain skt5, hits give low values 0.991 | locus YBR009C, strain hhf1, hits give low values 0.998 | locus YBR021W, strain FUR4, hits give low values 0.993 | locus YBR023C, strain chs3, hits give low values 0.996 | locus YBR171W, strain sec66, hits give low values 0.996 | locus YBR229C, strain ROT2, hits give low values 0.969 | locus YBR231C, strain swc5, hits give low values 1 | locus YBR279W, strain paf1, hits give low values 0.996 | locus YCL011C, strain gbp2, hits give low values 0.993 | locus YCL016C, strain dcc1, hits give low values 0.989 | locus YCL029C, strain bik1, hits give low values 0.979 | locus YCL061C, strain MRC1, hits give low values 1 | locus YCL069W, strain vba3, hits give low values 1.01 | locus YCR088W, strain abp1, hits give low values 0.998 | locus YDL005C, strain med2, hits give low values 1.01 | locus YDL035C, strain GPR1, hits give low values 1.01 | locus YDL040C, strain nat1, hits give low values 1.01 | locus YDL074C, strain BRE1, hits give low values 1.01 | locus YDL101C, strain DUN1, hits give low values 0.984 | locus YDL134C, strain PPH21, hits give low values 1 | locus YDL185W, strain tfp1, hits give low values 0.977 | locus YDL192W, strain arf1, hits give low values 0.995 | locus YDR001C, strain nth1, hits give low values 1 | locus YDR069C, strain doa4, hits give low values 0.997 | locus YDR101C, strain arx1, hits give low values 0.992 | locus YDR137W, strain rgp1, hits give low values 1.01 | locus YDR150W, strain NUM1, hits give low values 1 | locus YDR159W, strain sac3, hits give low values 0.997 | locus YDR162C, strain NBP2, hits give low values 0.994 | locus YDR195W, strain ref2 0.976 | locus YDR297W, strain sur2, hits give low values 0.997 | locus YDR318W, strain mcm21, hits give low values 0.999 | locus YDR334W, strain swr1, hits give low values 0.996 | locus YDR335W, strain msn5, hits give low values 1.01 | locus YDR363W, strain ESC2, hits give low values 0.998 | locus YDR388W, hits give low values 0.991 | locus YDR392W, strain spt3, hits give low values 0.905 | locus YDR502C, strain sam2, hits give low values 1.02 | locus YEL003W, strain gim4, hits give low values 1.01 | locus YEL037C, strain rad23, hits give low values 0.998 | locus YEL061C, strain CIN8 (second series), hits give low values 1 | locus YEL061C, strain CIN8, hits give low values 0.998 | locus YER002W, strain NOP16, hits give low values 1.02 | locus YER015W, strain faa2, hits give low values 1.01 | locus YER016W, strain bim1, hits give low values 1 | locus YER110C, hits give low values 0.975 | locus YER111C, strain swi4, hits give low values 0.993 | locus YER155C, strain BEM2 (second series), hits give low values 0.97 | locus YER155C, strain BEM2, hits give low values 0.99 | locus YER167W, strain BCK2, hits give low values 0.997 | locus YFR010W, strain ubp6, hits give low values 1 | locus YGL078C, strain dbp3, hits give low values 0.989 | locus YGL086W, strain mad1, hits give low values 1 | locus YGL167C, strain pmr1, hits give low values 0.995 | locus YGL173C, strain kem1, hits give low values 0.997 | locus YGL227W, strain vid30, hits give low values 0.991 | locus YGL240W, strain doc1, hits give low values 0.986 | locus YGL248W, strain PDE1, hits give low values 0.993 | locus YGL253W, strain hxk2, hits give low values 0.997 | locus YGR078C, strain PAC10, hits give low values 0.996 and 1.01 | locus YGR135W, strain pre9, hits give low values 0.992 | locus YGR229C, strain SMI1, hits give low values 0.996 | locus YGR252W, strain gcn5, hits give low values 1.1 | locus YHR013C, strain ard1, hits give low values 0.972 | locus YHR027C, strain rpn1, hits give low values 0.993 | locus YHR030C, strain SLT2, hits give low values 0.977 and 1.03 | locus YHR079C, strain IRE1 (second series), hits give low values 0.986 | locus YHR079C, strain IRE1, hits give low values 1.07 | locus YHR094C, strain hxt1, hits give low values 0.99 | locus YHR129C, strain ARP1, hits give low values 0.985 | locus YHR142W, strain chs7, hits give low values 0.998 | locus YHR200W, strain rpn10, hits give low values 0.99 | locus YIL066C, strain RNR3, hits give low values 0.998 | locus YIL073C, strain SPO22, hits give low values 1.01 | locus YIL125W, strain kgd1, hits give low values 0.992 | locus YIR030C, strain dcg1, hits give low values 0.991 | locus YJL092W, strain hpr5, hits give low values 0.994 | locus YJL095W, strain BCK1 (second series), hits give low values 0.996 | locus YJL095W, strain BCK1, hits give low values 0.952 and 1.02 | locus YJL115W, strain asf1, hits give low values 1 | locus YJL129C, strain trk1, hits give low values 1.01 | locus YJL134W, strain LCB3, hits give low values 0.996 | locus YJL154C, strain vps35, hits give low values 1.01 | locus YJL164C, strain tpk1, hits give low values 0.992 | locus YJL166W, strain qcr8, hits give low values 1 | locus YJL168C, strain set2, hits give low values 0.983 | locus YJL187C, strain SWE1 (second series), hits give low values 0.988 | locus YJL187C, strain SWE1, hits give low values 1 | locus YJR043C, strain POL32, hits give low values 0.98 | locus YJR066W, strain TOR1, hits give low values 0.997
